Where “and” joins values, the source holds several entries; their conditions need not be identical. Equal entries are not always repeated. This is part of a sample that, as a whole, favours compounds with a hit. Of some 83,000 tested, about 20% had one in any assay.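 Testing used 96-well plates and a 48-hour single-concentration exposure. Example: -40 means 40% of the starting cells died.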 Calls of active or inactive are those of the source. How the source made its calls: active means growth percent below 10; inactive means the rest.
How the values were obtained:
Test in all cases: NCI-60 one-dose screen, 48 h (100 = growth as untreated, 0 = no growth, -100 = all killed)
Settings in all cases: 10 µM
NCI-H226 lung = test system: NCI-H226 lung
NCI-H322M lung = test system: NCI-H322M lung
HOP-62 NSCLC = test system: HOP-62 NSCLC
NCI-H460 lung = test system: NCI-H460 lung
HOP-92 NSCLC = test system: HOP-92 NSCLC
NCI-H522 lung = test system: NCI-H522 lung
A549/ATCC NSCLC = test system: A549/ATCC NSCLC
786-0 renal = test system: 786-0 renal
COLO 205 colon = test system: COLO 205 colon
DU-145 prostate = test system: DU-145 prostate
K-562 leukemia = test system: K-562 leukemia
MALME-3M melanoma = test system: MALME-3M melanoma
MDA-MB-231 breast = test system: MDA-MB-231 breast
RXF 393 renal = test system: RXF 393 renal
SF-268 CNS = test system: SF-268 CNS
SF-295 CNS = test system: SF-295 CNS
SF-539 CNS = test system: SF-539 CNS
UACC-257 melanoma = test system: UACC-257 melanoma
M14 melanoma = test system: M14 melanoma
NCI-H23 lung = test system: NCI-H23 lung

| Compound | growth (NCI-H226 lung) | growth (NCI-H322M lung) | growth (HOP-62 NSCLC) | growth (NCI-H460 lung) | growth (HOP-92 NSCLC) | growth (NCI-H522 lung) | growth (A549/ATCC NSCLC) | growth (786-0 renal) | growth (COLO 205 colon) | growth (DU-145 prostate) | growth (K-562 leukemia) | growth (MALME-3M melanoma) | growth (MDA-MB-231 breast) | growth (RXF 393 renal) | growth (SF-268 CNS) | growth (SF-295 CNS) | growth (SF-539 CNS) | growth (UACC-257 melanoma) | growth (M14 melanoma) | growth (NCI-H23 lung) |
| --- | --- | --- | --- | --- | --- | --- | --- | --- | --- | --- | --- | --- | --- | --- | --- | --- | --- | --- | --- | --- |
| COc1cc([N+](=O)[O-])c2ncccc2c1[N+](=O)[O-] | 77.1% (inactive) | 103% (inactive) | 105% (inactive) | 87.3% (inactive) | 95.7% (inactive) | -47.9% (active) | 97.9% (inactive) | 77.7% (inactive) | 86.1% (inactive) | 98.4% (inactive) | 29.4% (inactive) | 114% (inactive) | 78.2% (inactive) | 59.4% (inactive) | 52.6% (inactive) | 94.3% (inactive) | 13% (inactive) | 50.4% (inactive) | 65.8% (inactive) | – |
| COC12C(COC(N)=O)C3=C(C(=O)C(C)=C(N)C3=O)N1CC1C2N1C (stereo not drawn) | 64.2% (inactive) | 30% (inactive) | 32.3% (inactive) | -6.38% (active) | -0.595% (active) | 17.7% (inactive) | 47.5% (inactive) | 31.1% (inactive) | 46.2% (inactive) | -3.38% (active) | 50.1% (inactive) | 31.4% (inactive) | 93.9% (inactive) | 46% (inactive) | 45.8% (inactive) | 17.3% (inactive) | 19.8% (inactive) | 16.6% (inactive) | 28.4% (inactive) | – |
| CC(=O)[O][Hg][c]1c(C)c(C)cc(C)c1C | -5.8% (active) | 3.3% (active) | -82.6% (active) | -16.7% (active) | – | -96.4% (active) | 91.5% (inactive) | 19% (inactive) | -9.36% (active) | -61% (active) | -10.1% (active) | – | -51.5% (active) | -45.5% (active) | -74.4% (active) | 13.6% (inactive) | 41.9% (inactive) | -64.1% (active) | -87% (active) | -45.3% (active) |
| Oc1c(Cl)cc(Cl)c2ccccc12.[Cu+2] | – | 92.1% (inactive) | 108% (inactive) | 99.4% (inactive) | 104% (inactive) | 71.2% (inactive) | 111% (inactive) | 116% (inactive) | 102% (inactive) | 106% (inactive) | 69% (inactive) | 96.3% (inactive) | 81.4% (inactive) | 103% (inactive) | 109% (inactive) | – | 108% (inactive) | 113% (inactive) | 97.9% (inactive) | 91.4% (inactive) |
| O=c1[nH]c2ccccc2n1C1CCN(CCCC(c2ccc(F)cc2)c2ccc(F)cc2)CC1 | 92.1% (inactive) and 61.6% (inactive) | 64.2% (inactive) and 67.5% (inactive) | 84% (inactive) and -30.2% (active) | -0.452% (active) and 2.65% (active) | -42.3% (active) and 27.1% (inactive) | 62.3% (inactive) and 33.6% (inactive) | 39.5% (inactive) and 10.9% (inactive) | -43.7% (active) and -57.1% (active) | -50.3% (active) and -70.3% (active) | 56.7% (inactive) and 53.3% (inactive) | -62.4% (active) and -55.3% (active) | -8.01% (active) and -56.3% (active) | 40% (inactive) and 45.2% (inactive) | 52.9% (inactive) and -40.4% (active) | 23.6% (inactive) and 70.8% (inactive) | 6.63% (active) and 25.3% (inactive) | 77.3% (inactive) and -66.9% (active) | -27.7% (active) and 24.7% (inactive) | 14.9% (inactive) | – |
| [O-][n+]1ccccc1S | 95.8% (inactive) | 64.1% (inactive) | 58% (inactive) | 8.67% (active) | 97.1% (inactive) | -34.7% (active) | 30.4% (inactive) | 46.3% (inactive) | 16.1% (inactive) | 32.3% (inactive) | 31.2% (inactive) | 110% (inactive) | 58.7% (inactive) | 46.9% (inactive) | 70.7% (inactive) | 44.4% (inactive) | 67.6% (inactive) | 23.9% (inactive) | – | – |
| C[CH2][Hg][S]c1ccccc1C(=O)O | -53.4% (active) | 66.2% (inactive) | 47.2% (inactive) | 36% (inactive) | – | -77.2% (active) | 35% (inactive) | 1.68% (active) | -100% (active) | -28.6% (active) | -4.39% (active) | -96.4% (active) | -5.17% (active) | -96.8% (active) | -18.6% (active) | 97.2% (inactive) | – | -98.5% (active) | -67.1% (active) | 11.3% (inactive) |
| O=[N+]([O-])/C=C/c1ccc([N+](=O)[O-])cc1 | 114% (inactive) | 90.4% (inactive) and 92.5% (inactive) | 69.5% (inactive) and 107% (inactive) | 19.9% (inactive) and 102% (inactive) | 67.6% (inactive) and 97.8% (inactive) | 81.6% (inactive) and 47.3% (inactive) | 44.2% (inactive) and 101% (inactive) | 55.2% (inactive) and 98.1% (inactive) | -8.72% (active) and 50.6% (inactive) | -47.5% (active) and 72.1% (inactive) | 5.65% (active) and 18.5% (inactive) | 66.7% (inactive) and 54.6% (inactive) | 66.5% (inactive) and 84.5% (inactive) | 101% (inactive) | 25.4% (inactive) and 103% (inactive) | 76.2% (inactive) and 104% (inactive) | -27.5% (active) and 75.7% (inactive) | -4.16% (active) and 96.5% (inactive) | -29.1% (active) and 66.1% (inactive) | – |
